# Screens as filed in PubChem.
# An excerpt weighted towards active compounds, which were near 7.5% of everything screened.
# Rab9 prom act: qHTS Assay for Rab9 Promoter Activators | Huh7 Rab9 promoter-luciferase reporter, luminescence, 24 h | Potency, µM (top dose mostly 9.22 µM), most hits filed as activators | 2.8% of 320,000 active; also: nearly all actives have a fitted effect of over 60% in size
#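 Luciferase signal after 10 min detection reagent at ambient indicates Rab9 promoter upregulation; stably transfected Huh7 cells were treated 24 h with compound in DMSO at 37 °C, 5% CO2.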
# SMN2 splice up: qHTS Assay for Enhancers of SMN2 Splice Variant Expression. HEK293 SMN2-luciferase splicing reporter, luminescence, 30-36 h. Potency, µM (doses to about 46.1 µM), usual class: activators. AID 1458, 2008. 2.8% of 210,000 active; also: nearly all actives have a fitted effect of over 55% in size
#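 HEK293 cells carry an SMN2 minigene-luciferase reporter in which exon 7 inclusion puts luciferase in frame. Cells were seeded at 2000 cells/well, attached for 10-12 hours, then exposed to compounds for 30-36 hours at 37C before ONE-Glo luminescence.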
# FLuc modulator: qHTS profiling assay for firefly luciferase inhibitor/activator using purifed enzyme and Km concentrations of substrates (counterscreen for miR-21 project). 6.9% of 360,000 active. Potency, µM (top dose mostly 57.5 µM), usual class: inhibitors. purified FLuc, Km substrates, luminescence inhibition. Luciferin 4-monooxygenase (Photinus pyralis), P08659; also: nearly all actives have a fitted effect of over 55% in size
# Target sequence (P08659 whole entry, looked up): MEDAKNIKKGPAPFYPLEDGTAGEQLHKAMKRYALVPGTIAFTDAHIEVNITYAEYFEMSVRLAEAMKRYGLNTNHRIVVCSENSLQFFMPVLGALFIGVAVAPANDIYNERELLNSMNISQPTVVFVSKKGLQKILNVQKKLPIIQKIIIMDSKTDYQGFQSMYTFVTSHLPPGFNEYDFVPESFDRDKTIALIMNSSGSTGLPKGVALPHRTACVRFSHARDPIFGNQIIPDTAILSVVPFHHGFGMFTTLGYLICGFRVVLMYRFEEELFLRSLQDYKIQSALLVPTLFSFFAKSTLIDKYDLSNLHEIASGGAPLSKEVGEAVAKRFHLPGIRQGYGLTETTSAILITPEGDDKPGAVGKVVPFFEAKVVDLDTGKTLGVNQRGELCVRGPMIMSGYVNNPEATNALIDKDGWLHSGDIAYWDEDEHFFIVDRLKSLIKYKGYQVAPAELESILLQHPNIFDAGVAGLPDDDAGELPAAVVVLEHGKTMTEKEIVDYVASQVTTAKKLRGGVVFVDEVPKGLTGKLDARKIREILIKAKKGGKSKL
#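 Purified P. pyralis luciferase, 10 nM final, with Km-level 10 uM D-luciferin and 10 uM ATP in 50 mM Tris acetate pH 7.5, 10 mM Mg acetate, 0.01% Tween-20, 0.05% BSA; 6-point qHTS titration about 60 µM downward; luminescence read.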
# ELG1 genotox: qHTS screen for small molecules that induce genotoxicity in human embryonic kidney (HEK293T) cells expressing luciferase-tagged ELG1 | 1.3% of 330,000 active | Potency, µM (top dose mostly 46 µM), usual class: activators | HEK293T ELG1-luciferase reporter, luminescence, 16 h; also: nearly all actives have a fitted effect of over 60% in size
#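 ELG1-luciferase HEK293T cells, 2,000/well; compound pinned in; 16 hr, 37 °C, 5% CO2; ONE-Glo, 30 min RT; luminescence on CCD imager.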
# KinaseGlo FLuc: Counterscreen for Luciferase (Kinase-Glo TM) Inhibition. 0.28% of 200,000 active. Luciferin 4-monooxygenase (Photuris pensylvanica), Q27757. AID 1379, 2008. Potency, µM (doses to about 38.3 µM), hits mostly inhibitors. Kinase-Glo luciferase, ATP luminescence, 8 min; also: nearly all actives have a fitted effect of over 60% in size
#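 Compounds were added to a substrate mix at pH 7.2 (50 mM imidazole, 10 uM ATP, within the enzyme's linear range), followed by Kinase-Glo detection reagent; luminescence was measured after 8 minutes at ambient temperature.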
# NPC1 prom act: qHTS Assay for NPC1 Promoter Activators; Huh7 NPC1 promoter luciferase reporter, 24 h; Potency, µM (top dose mostly 9.22 µM), most hits filed as activators; 2.4% of 320,000 active; AID 485313, 2010; also: nearly all actives have a fitted effect of over 60% in size
#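 Huh7 reporter cells (NPC1 promoter driving luciferase) are dosed with compound for 24 h at 37 °C, 5% CO2; luciferase detection reagent is then added and luminescence measured after 10 min at ambient temperature.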
# Numbers stand for hits; – = inactive; ? = inconclusive; · = no result shown; [ ] = dose if it differs, or a comment. Calls follow the shape of the dose curve; as a rule, active = well fitted curve in the direction sought with a large enough effect; inconclusive = small, poorly fitted or top-dose-only effect, or another doubt; inactive = no such curve, though single readings can be large; an effect the other way counts as inactive or inconclusive.
SMILES,Rab9 prom act,SMN2 splice up,FLuc modulator,ELG1 genotox,KinaseGlo FLuc,NPC1 prom act
Cc1cc(Br)cc2c(C(=O)NCC3CCCO3)cc(-c3cccs3)nc12 (stereo not drawn),–,·,?,?,·,–
Cc1cc2c(cc1S(=O)(=O)N(CCN(C)C)Cc1ccco1)OCC(=O)N2,·,·,–,·,·,·
Cc1nnc(SCC(=O)Nc2nnc(-c3ccccc3)o2)s1,–,·,19µM,–,·,–
CCc1nn2c(=O)cc(COC(=O)c3ccccc3)nc2s1,·,·,16.9µM,·,·,·
Cc1ccc(NC(=S)N2CCOCC2)cc1,–,–,?,–,–,–
CC1CCCN(C(=O)COC(=O)c2n[nH]c3ccccc23)C1 (stereo not drawn),?,–,17µM,23µM,–,?
COc1cc2c(=O)n(Cc3ccccc3Cl)c(=O)n(CC(=O)Nc3ccccc3)c2cc1OC,·,–,–,·,·,·
Cc1ccc(NC(=O)c2cc(NC(=O)c3ccco3)ccc2N2CCOCC2)cc1Cl,–,–,–,–,–,–
Cc1cccc(NC(=O)Nc2cccc(C#N)c2)n1,?,15.8µM,?,–,–,?
O=C(N/N=C/c1cn(-c2cccs2)nc1-c1ccccc1)c1ccc(O)cc1,–,?,4.3µM,–,–,–
COc1ccc(OCC(=O)Nc2cccc(NC(=O)c3ccco3)c2)cc1,–,·,12µM,–,–,–
CC(NC(=O)C(=O)Nc1c2c(nn1-c1ccccc1)CSC2)c1ccccc1 (stereo not drawn),·,·,–,·,·,·
Cc1cc2nc(-c3cccnc3SCC(=O)NCc3ccco3)[nH]c2cc1C,3.16µM,12.6µM,0.953µM,?,11.2µM,3.98µM
CCOc1ccc(NC(=O)CSc2cc(C)c3ccccc3n2)cc1,·,·,–,·,·,·
COc1ccc(NC(=O)c2ccccc2NS(C)(=O)=O)cc1OC,–,–,17µM,–,–,–
c1ccc(-c2cn3c(n2)SCC3)cc1,–,–,?,–,–,–
CC(C)c1ccc(/C=C/C(=O)CCC(=O)O)cc1,0.79µM,1.4µM,0.24µM,?,–,0.28µM
CC(=O)Nc1ccc(C(=O)COC(=O)C2CC2C)c(F)c1 (stereo not drawn),1.4µM,·,2.1µM,?,·,1.4µM
CC(C)CC(=O)Nc1ccc(C(=O)COC(=O)C2CCC2)cc1,–,·,8.5µM,–,·,–
C/C(NC(=O)c1ccccc1)=C1/C(=O)CC2C1C2(C)C (stereo not drawn),?,–,15.1µM,?,–,–
O=C(Nc1cccc(S(=O)(=O)N2CCCCCC2)c1)c1ccc2ccccc2n1,–,–,?,–,–,–
C[N+](C)(N)Cc1nc(-c2ccc(Cl)cc2)no1,·,–[9.22 µM],·,·,–[7.66 µM],·
Cc1ccccc1S(=O)(=O)Cc1ccc(C(=O)N2CCN(c3cccc(Cl)c3)CC2)o1,·,–,–,·,·,·
Cc1cc(OC(=O)c2cccs2)ccc1C(C)C,–,–,3µM,–,–,–
Clc1ccc(Nc2ccc(-n3ccnc3)nn2)cc1Cl,–,–,26.9µM,–,–,–
SMILES,Rab9 prom act,SMN2 splice up,FLuc modulator,ELG1 genotox,KinaseGlo FLuc,NPC1 prom act
CCc1ccc(-c2cc3c(=O)n(CC(=O)NCCCN4CCN(C)CC4)ncn3n2)cc1,2.8µM,·,2.4µM,?,·,2.8µM
CCn1nc(C)c2c(-c3ccccc3)cc(=O)n(C(C)C(=O)NCCc3ccc(Cl)cc3)c21 (stereo not drawn),·,·,–,·,·,·
O=C(Nc1ccc(F)c(F)c1)NC1CCCCC1,?,4.5µM,15µM,–,–,?
O=C(Nc1cccc(OCC(=O)N2CCOCC2)c1)c1ccc(C(F)(F)F)cc1,–,·,15.1µM,–,·,–
Nc1nc(SCC(=O)Nc2cc(-c3ccccc3)nn2-c2ccccc2)n[nH]1,–,–,–,–,–,–
Cc1[nH]c2ccccc2c1C(=O)COC(=O)C1CCC(=O)N1 (stereo not drawn),–,–,–,–,–,–
Cc1noc(N)c1C(=O)Nc1ccc(C(C)(C)C)cc1,3.2µM,?,3.4µM,?,–,2.5µM
CC1=NN(c2ccccc2)C(=O)C1N=Nc1cccc(O)c1 (stereo not drawn),–,·,8.5µM,?,·,?
COCC(C)NC(=O)c1cc2cccc([N+](=O)[O-])c2[nH]1 (stereo not drawn),–,·,–,–,·,–
CCC(C)NC(=O)C1=CC(c2ccc3c(c2)OCO3)=NS(=O)(=O)N1C (stereo not drawn),·,·,–,·,·,·
O=C(NCc1ccccc1)c1ccc(CNS(=O)(=O)c2ccc(Br)cc2)cc1,·,–,–,·,·,·
C=CCn1c(O)c(N=NC(=O)C(O)c2ccccc2)c2ccccc21 (stereo not drawn),–,·,–,–,·,–
COc1cccc(-c2ccc(-c3noc(-c4cccs4)n3)c(OC)n2)c1,–,·,11µM,?,–,–
COC(=O)[C@@H](NC(=O)O[C@H]1C(=O)c2cc(OC)ccc2O[C@@H]1c1ccc(OC)c(Br)c1)C(C)C,·,–,·,·,–,·
COc1cc(C(=O)Nc2ccc(-n3cnnn3)c(C)c2)cc(OC)c1OC,–,–,?,–,–,–
Cc1noc(C)c1-c1ccc2ncnc(N(C)Cc3ccco3)c2c1,·,3.5µM,·,·,–,·
CC(C)(C)C(=O)OCc1cn(-c2ccc(Cl)cc2)nn1,–,–,15µM,?,–,?
CCCN(CCC)CCNC(=O)c1cc2c(=O)oc3ccc(C)cc3c2s1,·,–,–,·,·,·
CCOC(=O)c1cnc(Nc2ccccc2)nc1C(F)(F)F,–,·,24µM,–,·,–
COc1cc(NS(=O)(=O)c2ccc(NC(=O)C(C)Oc3ccc(Cl)cc3Cl)cc2)nc(OC)n1 (stereo not drawn),·,–,?,·,·,·
CCCn1c(C)nc2c(N3CCOCC3)nc(C)nc21,·,–,·,·,–,·
CCOc1ccccc1NC(=O)c1ccc(F)c(S(=O)(=O)NCc2ccc3c(c2)OCO3)c1,·,·,–,·,·,·
Clc1cccc(Cl)c1C1=NOC(c2nnc(-c3ccccc3)o2)C1 (stereo not drawn),?,·,19µM,–,·,–
Cc1nn(C(=O)c2ccc3c(c2)OCO3)c(N)c1-c1ccccc1,–,–,0.48µM,?,–,–
COc1cc(C)ccc1OCc1cc(C(=O)N(C)CCCN2CCOCC2)no1,2.5µM,·,12µM,18µM,·,2.8µM
CC(C)c1ccc(NC(=O)CSC2=Nc3ccccc3C3=NC(CC(=O)NCc4ccc(F)cc4)C(=O)N23)cc1 (stereo not drawn),·,·,–,·,·,·
CCOc1ccc(C(=O)OCc2cc(=O)n3nc(C4CCCCC4)sc3n2)cc1,·,·,–,·,·,·
CSc1ncc(C(=O)Nc2c(C)cccc2C)c(-c2ccccc2)n1,·,·,–,·,·,·
COC(=O)C(=O)C/C(=N/Nc1ncnc2ccccc12)c1ccc(Cl)cc1,–,·,9.5µM,–,·,–
